Unmarked numbers belong to inactive results. Activity calls are given as the source filed them. The rule behind the calls is not given here. A value given as a limit tells only on which side of the number the result lay.

The assay in a line: C difficile toxins, biochemical counterscreen, UDPG substrate absence, confirmatory dose response (AID 720650). To be noted: series mostly up to 19.5 µM; activity change, negative = inhibition: at the top concentration.
As to `O=C(Cc1ccccn1)c1ccncc1`, the “activity change, negative = inhibition” value is -8.24%.
Still for that read-out and setting: the same measure for `Cc1ccc(C(=O)OCC(=O)c2cc(C)n(CC3CCCO3)c2C)cc1` (configuration not stated): 13.3%.
Same read-out and setting: the same measure for `COc1cccc(/C=C/c2onc(C)c2S(=O)(=O)N2CCC(C(=O)NC3CCCCCC3)CC2)c1`: -2.75%; for `CC(C)Cc1[nH]c(=O)c(C#N)c2c1CCCC2`: 6.43%; for `O=C(OCC(=O)N1CCCc2ccccc21)c1ccc(C(F)(F)F)cc1`: -11.2%.
Turning to `CC(C)Cc1nnc(NC(=O)CCC(=O)NCc2ccccc2Cl)s1`, the “activity change, negative = inhibition” value is -3.67%.
On the same count and under the same terms, the result for `Cc1cc(C)c(S(=O)(=O)N2CCCCC2C(=O)O)c(C)c1` (configuration not stated) reads -14%; that for `CC(C)(Oc1ccc(Cl)cc1)C(=O)NC1CC1`, 0.308%.
Turning to `COc1cc(/C=N/n2c(-c3ccccc3)n[nH]c2=S)ccc1O`, the “activity change, negative = inhibition” value is 7.21%.
For `COc1ccc2nc(NNC(=O)C3COc4ccccc4O3)sc2c1` (configuration not stated), the AC50 is < 0.16 µM (active).
For `O=C1Nc2ccccc2C1c1ncc(C(F)(F)F)cc1Cl` (configuration not stated), the “activity change, negative = inhibition” value is -15.9%.
For `CC(OC(=O)C1=COCCO1)C(=O)c1ccc(Br)cc1` (configuration not stated), the “activity change, negative = inhibition” value is 7.35%.
With `CNC(=O)C[C@H]1CC[C@@H]2[C@@H](COc3ccc(NC(=O)c4cccc(OC)c4)cc3C(=O)N2C)O1`, the “activity change, negative = inhibition” value was -18.7%.
Turning to `O=C(CNS(=O)(=O)c1ccc([N+](=O)[O-])cc1)N/N=C\c1ccc(O)cc1`, the concentration at half-maximal activity (AC50) was 13.2 µM (active).
As for `C=C1CCN(Cc2ccccc2)S(=O)(=O)c2ccccc21`, the “activity change, negative = inhibition” value is -1.24%.
Still for that read-out and setting: the result for `CN1C(=O)c2cc(NC(=O)Nc3ccccc3Cl)ccc2OC[C@H]2O[C@@H](CC(=O)NCCCN3CCOCC3)CC[C@H]21` reads -6.9% [at 21 µM].
For the compound `CC1(C)CC(=O)C(C=Nc2ccc(O)cc2)=C(O)C1`, the AC50 is 5.68 µM (active).

Source of the values: PubChem BioAssay AID720650 (Broad Institute, 2013).
